Whole data set: some 1,300 sequences, median “log fluorescence intensity” near 8.3, cut for the highest 2% near 12. Many of the other results were omitted from the sample, so the highest values are more common in it than they were.
What follows are sequences tested against T1, ETS1 (Homo sapiens, UniProt P14921 1-441) (assay: custom PBM; custom protein-binding microarray; buffer, salt, pH and temperature not stated; high values mean tight binding). Conditions: dsDNA, one strand shown.
T1 sequence: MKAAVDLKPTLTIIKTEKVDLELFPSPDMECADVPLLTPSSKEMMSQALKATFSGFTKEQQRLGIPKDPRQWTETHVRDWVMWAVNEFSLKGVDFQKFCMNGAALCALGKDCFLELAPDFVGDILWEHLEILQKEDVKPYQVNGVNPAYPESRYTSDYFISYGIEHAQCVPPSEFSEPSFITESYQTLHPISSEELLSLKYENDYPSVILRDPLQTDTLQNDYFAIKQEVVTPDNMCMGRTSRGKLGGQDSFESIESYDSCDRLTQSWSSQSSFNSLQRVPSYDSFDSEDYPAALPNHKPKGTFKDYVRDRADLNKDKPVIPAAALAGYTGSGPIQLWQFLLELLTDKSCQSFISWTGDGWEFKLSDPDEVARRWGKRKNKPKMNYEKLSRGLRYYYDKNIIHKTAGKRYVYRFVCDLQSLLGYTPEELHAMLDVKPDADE

Sequence	binding signal
GGAAAAAGGCCCAGGGTAACAGCGGAAGTGGGCTTAGTCTTGATTCGCTTGACGCTGCTG	10.2 log fluorescence intensity
TAAAGGGAAGACGGTTGTGGTAGTTCCGGGTATTAGGTCTTGATTCGCTTGACGCTGCTG	8.47 log fluorescence intensity
GTGTATAGGATCCCATCGAACACACGTGTTAAAATGGTCTTGATTCGCTTGACGCTGCTG	8.36 log fluorescence intensity
GCTGCTGCGGTGCATACCCCACCGGATGTGACCCCAGTCTTGATTCGCTTGACGCTGCTG	10.1 log fluorescence intensity
CTGAAGTGTCGTAAACGTCGGATATCCGGTTCTTCTGTCTTGATTCGCTTGACGCTGCTG	11.8 log fluorescence intensity
TCCTGCTACCAGCTCCACCCACTTCAGGCCTTGTAGGTCTTGATTCGCTTGACGCTGCTG	8.42 log fluorescence intensity
GAGCATAGGACTTCTTCCCTGAAGCAATTGATAACCGTCTTGATTCGCTTGACGCTGCTG	8.32 log fluorescence intensity
TGTCGGGTAAGGGAATGTAGATCACGTGACTGAAAAGTCTTGATTCGCTTGACGCTGCTG	8.33 log fluorescence intensity
TAAAGGGAAGACGGTTGTGGTAGTTCCGGGTAGTAAGTCTTGATTCGCTTGACGCTGCTG	8.59 log fluorescence intensity
TGTCGGGTAAGGGTATGTAGATCACGTGAATGAAAAGTCTTGATTCGCTTGACGCTGCTG	8.34 log fluorescence intensity
CGGAAGTGTCGTAAACGTCGGATATCCGGTACTTCTGTCTTGATTCGCTTGACGCTGCTG	11.8 log fluorescence intensity
TCCGGCTACCAGCTCCACCCACTTCAGGCCTTGTAGGTCTTGATTCGCTTGACGCTGCTG	8.36 log fluorescence intensity
GGAAAAAGGCCCAGGGTAACACCTGAAGTGGGCTTAGTCTTGATTCGCTTGACGCTGCTG	8.36 log fluorescence intensity
TAAAGGGAAGACGGTTGTGGTAGTTCCGGGTATTACGTCTTGATTCGCTTGACGCTGCTG	8.47 log fluorescence intensity
GATTAATTTCTGCCCTTATTCGCACGTGCAATAACAGTCTTGATTCGCTTGACGCTGCTG	8.3 log fluorescence intensity
CGGAAGTGTCGCAAACGTCGGATATCCGGTTCTTCTGTCTTGATTCGCTTGACGCTGCTG	12 log fluorescence intensity
GCTGCTGCGGTACATACCCCACCGGATGTGACCCCGGTCTTGATTCGCTTGACGCTGCTG	10.5 log fluorescence intensity
TCCGGCTAACAGCTCCACCCACTTCAGGCCTTGTAGGTCTTGATTCGCTTGACGCTGCTG	8.32 log fluorescence intensity
GTGTATAGGAACCCATCCAACACACGTGTTAAAATGGTCTTGATTCGCTTGACGCTGCTG	8.33 log fluorescence intensity
CGGAAGTGTCGTAAACGCCGGATATCCGGTTCTTCTGTCTTGATTCGCTTGACGCTGCTG	13.1 log fluorescence intensity
GGAAAAAGGCCCAGGGTAACACCGGAAGTGCGCTTAGTCTTGATTCGCTTGACGCTGCTG	11.7 log fluorescence intensity

Sequence	binding signal
AGAAAAAGGCCCAGGGTAACACCGGAAGTGGGCTTAGTCTTGATTCGCTTGACGCTGCTG	11.9 log fluorescence intensity
GGAAAAAGGCCCAAGGTAACACCGGAAGTGGGCTTAGTCTTGATTCGCTTGACGCTGCTG	12.1 log fluorescence intensity
GGAAATAGGCCCAGGGTAACACCGGAAGTGGGCTTAGTCTTGATTCGCTTGACGCTGCTG	12 log fluorescence intensity
GGGAAAAGGCCCAGGGTAACACCGGAAGTGGGCTTAGTCTTGATTCGCTTGACGCTGCTG	11.9 log fluorescence intensity
GCAAAAAGGCCCAGGGTAACACCGGAAGTGGGCTTAGTCTTGATTCGCTTGACGCTGCTG	11.9 log fluorescence intensity
GTGTATAGGGTCCCATCCAACACACGTGTTAAAATGGTCTTGATTCGCTTGACGCTGCTG	8.3 log fluorescence intensity
CTGGGACTTGACCCAACTCTGCCACGTGGGTCGATTGTCTTGATTCGCTTGACGCTGCTG	8.33 log fluorescence intensity
TACTGACTTATATATGGGAATGCACATGAATAGACCGTCTTGATTCGCTTGACGCTGCTG	8.32 log fluorescence intensity
GCTGCTGCGGTGCGTACCCCACCGGATGTGACCCCGGTCTTGATTCGCTTGACGCTGCTG	9.93 log fluorescence intensity
CAGAATAGGACTTCTTCCCTGAAGCAATTGATAACCGTCTTGATTCGCTTGACGCTGCTG	8.33 log fluorescence intensity
CGGAAGTGTCGTAGACGTCGGATATCCGGTTCTTCTGTCTTGATTCGCTTGACGCTGCTG	11.7 log fluorescence intensity
GCTGCTGCGGTGCATAACCCACCGGATGTGACCCCGGTCTTGATTCGCTTGACGCTGCTG	10.4 log fluorescence intensity
CGGAAGTGTCGGAAACGTCGGATATCCGGTTCTTCTGTCTTGATTCGCTTGACGCTGCTG	12.8 log fluorescence intensity
CAGCATAGGACTTCTTCACTGAAGCAATTGATAACCGTCTTGATTCGCTTGACGCTGCTG	8.32 log fluorescence intensity
CGGAAGTGTCGTAAACGTCGGATATCCAGTTCTTCTGTCTTGATTCGCTTGACGCTGCTG	8.64 log fluorescence intensity
CGGCAGTGTCGTAAACGTCGGATATCCGGTTCTTCTGTCTTGATTCGCTTGACGCTGCTG	11.7 log fluorescence intensity
GGAAAAAGGCCCAGGGCAACACCGGAAGTGGGCTTAGTCTTGATTCGCTTGACGCTGCTG	12.2 log fluorescence intensity
CCTGCTGCGGTGCATACCCCACCGGATGTGACCCCGGTCTTGATTCGCTTGACGCTGCTG	10.4 log fluorescence intensity
GGAAAAACGCCCAGGGTAACACCGGAAGTGGGCTTAGTCTTGATTCGCTTGACGCTGCTG	12.1 log fluorescence intensity
CGGAAGTGTCGTAACCGTCGGATATCCGGTTCTTCTGTCTTGATTCGCTTGACGCTGCTG	11.9 log fluorescence intensity
CGGAAGTGTCGTAAACGTCGGATCTCCGGTTCTTCTGTCTTGATTCGCTTGACGCTGCTG	8.47 log fluorescence intensity

Sequence	binding signal
TAAAGGGAAGACGGTAGTGGTAGTTCCGGGTATTAAGTCTTGATTCGCTTGACGCTGCTG	8.7 log fluorescence intensity
GCTTCTGCGGTGCATACCCCACCGGATGTGACCCCGGTCTTGATTCGCTTGACGCTGCTG	10.3 log fluorescence intensity
GATTAATTTCTGCCCTTTTTCGCACGTGCCATAACAGTCTTGATTCGCTTGACGCTGCTG	8.42 log fluorescence intensity
GGGTATAGGATCCCATCCAACACACGTGTTAAAATGGTCTTGATTCGCTTGACGCTGCTG	8.44 log fluorescence intensity
CAGCATAGGACTTCTTCCCTGAAGCAATTGATAACCGTCTTGATTCGCTTGACGCTGCTG	8.39 log fluorescence intensity
CGGAAGTGTCGTAAACGTCGGATATCCGGTTCTCCTGTCTTGATTCGCTTGACGCTGCTG	11.8 log fluorescence intensity
GCTGCTGCGGTGCATACCCCACCGGAAGTGACCCCGGTCTTGATTCGCTTGACGCTGCTG	11 log fluorescence intensity
TCCGGCTACCAGCTTCACCCACTTCAGGCCTTGTAGGTCTTGATTCGCTTGACGCTGCTG	8.4 log fluorescence intensity
GGAAAAAGGCCCAGGGTAACACCGGAAGTGGGCTTAGTCTTGATTCGCTTGACGCTGCTG	12 log fluorescence intensity
GGAAAAAGGCCCAGGGTAACACCGGAAGTGGGCTTGGTCTTGATTCGCTTGACGCTGCTG	11.8 log fluorescence intensity
TACTGACATATATATGCGAATGCACATGAATAGACCGTCTTGATTCGCTTGACGCTGCTG	8.43 log fluorescence intensity
CGGAAGTGTCGTAAACGTCGGATATCTGGTTCTTCTGTCTTGATTCGCTTGACGCTGCTG	8.37 log fluorescence intensity
TGGAAGTGTCGTAAACGTCGGATATCCGGTTCTTCTGTCTTGATTCGCTTGACGCTGCTG	11.9 log fluorescence intensity
GGAAAACGGCCCAGGGTAACACCGGAAGTGGGCTTAGTCTTGATTCGCTTGACGCTGCTG	12 log fluorescence intensity
GCTGCTGTGGTGCATACCCCACCGGATGTGACCCCGGTCTTGATTCGCTTGACGCTGCTG	10.3 log fluorescence intensity
CGGAAGTGTCGTAAACGTCGGATATCCGGTTTTTCTGTCTTGATTCGCTTGACGCTGCTG	11.9 log fluorescence intensity
GCTGCTGCGGTGCATACCCCACCGGATGTAACCCCGGTCTTGATTCGCTTGACGCTGCTG	10 log fluorescence intensity
CAGCAAAGGACTTCTTCCCTGAAGCAATTGATAACCGTCTTGATTCGCTTGACGCTGCTG	8.31 log fluorescence intensity
GCTGCTGCGGTGCATACCCCACCGGATGTGACCCTGGTCTTGATTCGCTTGACGCTGCTG	10.1 log fluorescence intensity
CGGAAGTGTCGTAAACGTCGGAGATCCGGTTCTTCTGTCTTGATTCGCTTGACGCTGCTG	8.83 log fluorescence intensity
TGTCGGGTAAGGGAATGTAGATGACGTGAATGAAAAGTCTTGATTCGCTTGACGCTGCTG	8.36 log fluorescence intensity

Sequence	binding signal
CGGAAGTGTCGTAAACGTCGGAAATCCGGTTCTTCTGTCTTGATTCGCTTGACGCTGCTG	9.71 log fluorescence intensity
GATTAATTCCTGCCCTTATTCGCACGTGCCATAACAGTCTTGATTCGCTTGACGCTGCTG	10.3 log fluorescence intensity
CGGAAGTGTCGTAAACGTCGGATACCCGGTTCTTCTGTCTTGATTCGCTTGACGCTGCTG	8.31 log fluorescence intensity
CGAAAAAGGCCCAGGGTAACACCGGAAGTGGGCTTAGTCTTGATTCGCTTGACGCTGCTG	12 log fluorescence intensity
CGGAAGTGTCTTAAACGTCGGATATCCGGTTCTTCTGTCTTGATTCGCTTGACGCTGCTG	11.6 log fluorescence intensity
CGGAAGTGTCGTAAACGTCGGATATCAGGTTCTTCTGTCTTGATTCGCTTGACGCTGCTG	8.51 log fluorescence intensity
GGCAAAAGGCCCAGGGTAACACCGGAAGTGGGCTTAGTCTTGATTCGCTTGACGCTGCTG	11.7 log fluorescence intensity
GGAAAAAGGCCCAGGGTAACACGGGAAGTGGGCTTAGTCTTGATTCGCTTGACGCTGCTG	8.49 log fluorescence intensity
TAAAGGGAAGACTGTTGTGGTAGTTCCGGGTATTAAGTCTTGATTCGCTTGACGCTGCTG	8.36 log fluorescence intensity
GATTAATTTCCGCCCTTATTCGCACGTGCCATAACAGTCTTGATTCGCTTGACGCTGCTG	13.9 log fluorescence intensity
CGGAAGTGTCGTAAACGTCGGATATCCGGTTCTTCTGTCTTGATTCGCTTGACGCTGCTG	11.9 log fluorescence intensity
GGAAAAAGGCCCAGGGTAACACCGTAAGTGGGCTTAGTCTTGATTCGCTTGACGCTGCTG	8.34 log fluorescence intensity
CTGGGACTTGAACCAACTCTGCCACGTGGGTCGTTTGTCTTGATTCGCTTGACGCTGCTG	8.34 log fluorescence intensity
CAGCATCGGACTTCTTCCCTGAAGCAATTGATAACCGTCTTGATTCGCTTGACGCTGCTG	8.4 log fluorescence intensity
CTGGGACTTGACCCGACTCTGCCACGTGGGTCGTTTGTCTTGATTCGCTTGACGCTGCTG	8.49 log fluorescence intensity
TAAAGGCAAGACGGTTGTGGTAGTTCCGGGTATTAAGTCTTGATTCGCTTGACGCTGCTG	8.32 log fluorescence intensity
GATTAATTTCTGCCCTTATTCGCACGTGCCGTAACAGTCTTGATTCGCTTGACGCTGCTG	8.34 log fluorescence intensity
TACTGACTTATAGATGCGAATGCACATGAATAGACCGTCTTGATTCGCTTGACGCTGCTG	8.45 log fluorescence intensity
